# Screening data as filed in PubChem BioAssay.
# This is a sample that favours compounds with a hit; in the whole collection about 1.9% have one here.
# APP 5UTR inh: APP translation inhibition. SH-SY5Y APP 5'UTR-luciferase reporter, luminescence. inhibition, % at 2 µM. hit rate 0.82% among 190,000;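 active = inhibition above a set limit, derived from the sample mean plus 3 SD, cut at about 45% in these data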
# KLF5 inhibitor: kruppel-like factor 5 inhibition. DLD-1 KLF5 promoter-luciferase reporter, luminescence. inhibition, % at 5 µM. hit rate 0.23% among 290,000. AID 1700;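 active = inhibition above a per-plate limit of that plate's mean compound inhibition plus 3 SD, cut at about 60% in these data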;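 note: 0% = DMSO wells and 100% = LY294002 at 200 µM; higher means less KLF5 promoter-driven luciferase light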
# IEC-6 cytotox: IEC-6 cytotoxicity, counter-screen for KLF5 inhibitors | AID 1825 | inhibition, % at 5 µM | hit rate 0.78% among 290,000 | luminescence viability;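 note: 0% = plate median of test compound wells and 100% = cytotoxic reference compound wells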
# BaF3 tox: reduces parental Ba/F3 cell viability, JAK2V617F counter-screen. hit rate 1.1% among 220,000. inhibition, % at 5.6 µM. CellTiter-Glo ATP luminescence;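 active = inhibition above a per-campaign cutoff, the mean inhibition of all tested compounds plus 3 SD, cut at about 27% in these data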;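 note: 0% = DMSO wells and 100% = JAK Inhibitor I control wells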
# Ba/F3 V617F tox: reduce viability of Ba/F3 cells dependent on JAK2V617F; Ba/F3 EpoR-JAK2V617F viability, ATP luminescence; inhibition, % at 5.6 µM; hit rate 1.1% among 220,000;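 active = inhibition above the campaign mean plus 3 SD over all tested compounds, cut at about 24% in these data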;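 note: cytokine-independent growth of Ba/F3 cells driven by EpoR plus mutant JAK2; 0% = DMSO-treated cells and 100% = JAK inhibitor I control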
# IEC-6 cytotox cf: confirmation of cytotoxic compounds in rat IEC-6 intestinal epithelial cells. IEC-6 rat intestinal epithelial viability, luminescence. AID 1907. hit rate 63% among 1,900. shares compounds with IEC-6 cytotox. inhibition, % at 5 µM;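 note: 0% = vehicle and 100% = reference cytotoxic drug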
# * = called active by the depositor; / = no result shown. Cut-off read from the data, not from the text of the source, unless noted: active = inhibition above about 22%; inactive = the rest.
SMILES,APP 5UTR inh,KLF5 inhibitor,IEC-6 cytotox,BaF3 tox,Ba/F3 V617F tox,IEC-6 cytotox cf
C=CCOc1ccc(C(=O)Nc2ccccc2C(=O)NCc2cccnc2)cc1,/,47.2,39.3*,/,/,25.7*
CSc1ncccc1C(=O)OCC(=O)C(C)(C)C,-15.6,-73.6,1.1,5.8,0.9,/
C(#CCN1CCC(Cc2ccccc2)CC1)COCCOCc1ccccc1,25.8,23.2,-1.0,8.5,-0.7,/
O=C(NC12CC3CC(CC(C3)C1)C2)c1ccc([N+](=O)[O-])o1,/,15.5,66.5*,/,/,25.0*
CCOC(=O)C1(Cc2ccccc2)CCN(Cc2ccc3cc(NC(C)=O)ccc3n2)CC1,-12.3,-16.3,5.8,3.4,-0.1,/
Cc1ccc2nc(NCc3ccccc3)[nH]c2c1,9.7,23.5,82.3*,75.9*,85.4*,51.0*
COCCN1CCN(C(=O)c2cc(COc3cc(C)ccc3C)on2)CC1,/,-80.6,4.2,/,/,/
CCOc1ccc(S(=O)(=O)Nc2cc(SCC(=O)O)c(O)c3ccccc23)cc1,/,-14.2,49.4*,/,/,1.0
CCc1ccc(S(=O)(=O)Nc2cc(SCC(=O)O)c(O)c3ccccc23)cc1,5.8,-3.9,5.1,5.7,-2.5,/
O=C(O)/C=C/c1cn(-c2ccccc2)nc1-c1ccc(-c2ccc([N+](=O)[O-])cc2)o1,/,-19.7,-7.0,-2.0,-1.9,/
O=C(Nc1ncc(Cc2ccccc2)s1)c1cccs1,-193.6,-172.0,3.3,11.9,1.3,/
COC(/C(=N/O)c1ccc(Cl)cc1)c1ccccc1 (stereo not given),/,-21.8,28.5*,/,/,11.1
CC(=O)Nc1ccc2nc(NC(=O)c3ccc([N+](=O)[O-])o3)sc2c1,/,-31.8,56.5*,/,/,13.1
O=C(Nc1ccccc1Cl)c1ccc([N+](=O)[O-])o1,/,-23.8,47.3*,/,/,21.0
COc1ccccc1C(CNc1ccc(S(=O)(=O)N2CCCC2)cc1[N+](=O)[O-])N(C)C (stereo not given),/,-22.1,22.0*,/,/,8.5
Cc1ccc(NC(=O)c2ccc(Cn3cc([N+](=O)[O-])cn3)cc2)c(C)c1,-3.7,-2.7,2.0,2.2,-2.4,/
Cc1nn2c(NCCN(C)C)c3c(nc2c1-c1ccccc1)CCCC3,/,-2.7,25.0*,3.5,7.3,0.8
O=C1C(Cl)=C(NCCN2CCOCC2)C(=O)c2ccccc21,/,-13.4,32.8*,/,/,19.2
CCOc1ccc2nc(NCCCO)[nH]c2c1,-10.7,-15.8,4.6,2.9,3.2,/
Cc1onc(C(=O)Nc2c(C)n(C)n(-c3ccccc3)c2=O)c1[N+](=O)[O-],/,-41.4,-0.1,-11.4,-1.4,/
CCc1noc(C)c1C(=O)NC1CCCc2c1cnn2-c1ccc(C(C)(C)C)cc1 (stereo not given),/,-42.4,-0.2,/,/,/
COc1ccc(NC(=O)/C(Cl)=C(/Cl)S(=O)(=O)Cc2ccccc2)cn1,76.9*,10.8,30.6*,31.2*,72.8*,47.3*
CCN(CC)S(=O)(=O)c1ccc(/C=C/C(=O)OCC(=O)Nc2ccc(S(N)(=O)=O)cc2)cc1,11.7,13.1,3.0,4.2,-5.2,/
CCCc1ccc(S(=O)(=O)N/N=C\c2ccc3c(c2)OCO3)cc1,/,-31.1,4.2,/,/,/
CCC(=O)N1CCN(c2ccc(Cl)cc2NC(=O)c2ccc([N+](=O)[O-])o2)CC1,/,-25.3,34.3*,/,/,8.2
SMILES,APP 5UTR inh,KLF5 inhibitor,IEC-6 cytotox,BaF3 tox,Ba/F3 V617F tox,IEC-6 cytotox cf
CCOC(=O)c1c(-c2ccccc2Cl)cn2ccccc12,8.9,15.4,3.0,7.6,3.5,/
Cc1cc(-c2ccc(C(C)C)c(S(=O)(=O)N3CCN(c4ccccn4)CC3)c2)on1,/,14.7,23.2*,/,/,12.3
CC(=O)N1CCN(c2ccc(NC(=O)c3ccc([N+](=O)[O-])o3)cc2Cl)CC1,/,29.6,100.6*,/,/,48.3*
Cc1cccc(N2CCN(C3CCCCC3NS(=O)(=O)c3ccccc3)CC2C)c1 (stereo not given),/,-13.8,3.0,/,/,/
COc1ccc(/C=N/NC(=O)CCn2cnc(-c3ccccc3)c2-c2ccccc2)cc1OC,79.7*,35.4,70.7*,63.1*,58.3*,45.9*
Cc1cc(C)c(C)c(S(=O)(=O)NCc2ccncc2)c1C,/,-14.3,4.2,/,/,/
O=C(COc1ccc([N+](=O)[O-])cc1)NCc1cccnc1,-24.6,-63.3,-2.1,10.4,1.4,/
CCc1cc2c(=O)[nH]c(-c3ccccn3)nc2s1,-33.7,-105.4,27.0*,1.6,-3.1,48.6*
c1cnc2c(c1)ccc1cccnc12,31.8,47.2,69.6*,3.5,7.2,79.9*
S=c1nc(NCCc2ccccc2Cl)c2ccccc2[nH]1,/,-154.6,23.8*,/,/,13.7
Cc1c(NC(=O)c2ccc([N+](=O)[O-])o2)cccc1-c1nc2ncccc2o1,/,13.8,99.8*,/,/,21.6
Nc1cc([N+](=O)[O-])cc2oc(-c3ccccc3)cc12,/,-83.8,14.7,/,/,/
Cc1ccc(CNC(=O)Cn2nnc(C(=O)Nc3cccc(C)c3C)c2N)cc1,/,-1.9,-0.9,/,/,/
CC(=O)c1ccccc1NC(=O)CCCNC(=O)c1ccc(Cl)cc1,/,-23.4,6.3,/,/,/
Cc1ccc2[nH]c3c(NCc4ccccc4)ncnc3c2c1,/,-13.0,30.3*,/,/,17.4
O=C(NC1CCCCCC1)c1ccc(=O)n(Cc2ccccc2)n1,7.8,1.2,4.4,9.1,-0.6,/
CCc1nnc(NC(=O)c2nc(S(=O)(=O)Cc3ccccc3)ncc2Cl)s1,/,8.7,34.0*,/,/,6.6
O=C(C[n+]1cc(-c2ccc(F)cc2)n2c1CCC2)N1c2ccccc2Sc2ccccc21,-108.7,-21.2,1.3,6.8,-1.0,/
CCc1nnc(NC(=O)c2nc(Cl)ccc2Cl)s1,/,-36.4,-2.4,/,/,/
O=C(NCC1CCCO1)c1ccc2c(c1)C(=O)N(c1cccc([N+](=O)[O-])c1)C2=O (stereo not given),/,-25.6,-3.1,/,/,/
COCCNc1c2c(nc3c(-c4ccccc4)c(C)nn13)CCCC2,10.8,-10.9,-2.2,7.7,1.4,/
Cc1cccc(/C=C(\c2nc3ccccc3[nH]2)S(=O)(=O)c2ccccc2)c1,11.9,-7.4,25.2*,5.1,0.6,31.6*
Clc1ccc(OCCN2CCN(c3ncnc4sccc34)CC2)cc1,15.2,6.4,26.2*,73.4*,66.0*,9.9
CCC1CCCCN1C(=O)c1cc(COc2ccc3ncccc3c2)on1 (stereo not given),12.2,0.3,23.0*,68.1*,68.1*,14.8
COc1ccc(C2=Nn3c(nnc3-c3ccc(OC)cc3)SC2)cc1,93.4*,52.7,81.9*,75.6*,64.0*,58.2*
O=C1/C(=C/c2cccnc2)CC/C1=C\c1cccnc1,-13.8,-5.6,-0.5,1.1,-1.5,/
CCN1CCN(c2ccc(NC(=O)c3ccc([N+](=O)[O-])o3)cc2Cl)CC1,93.6*,1.5,69.6*,48.4*,76.2*,45.5*
CN1/C(=C\C=C(/C#N)C(=O)Nc2ccccc2F)C(C)(C)c2ccccc21,-17.6,-39.5,1.1,6.8,-1.2,/
Cc1cc(CN2C(=O)c3ccccc3C2=O)no1,4.4,-17.1,2.2,2.1,3.1,/
